Cruzain inh noDet: blocks cruzain activity in detergent-free assay; P25779; purified cruzain, Z-FR-AMC fluorescence, no detergent; Potency, µM, for the others: max response, negative = inhibition, most hits filed as inhibitors; 200,000 compounds, 2.3% hits; AID 1476;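 note: plate controls were enzyme without inhibitor for no effect and buffer without enzyme for full effect; nearly all actives have a fitted effect of over 40% in size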
Target sequence (P25779 123-467 limits assumed): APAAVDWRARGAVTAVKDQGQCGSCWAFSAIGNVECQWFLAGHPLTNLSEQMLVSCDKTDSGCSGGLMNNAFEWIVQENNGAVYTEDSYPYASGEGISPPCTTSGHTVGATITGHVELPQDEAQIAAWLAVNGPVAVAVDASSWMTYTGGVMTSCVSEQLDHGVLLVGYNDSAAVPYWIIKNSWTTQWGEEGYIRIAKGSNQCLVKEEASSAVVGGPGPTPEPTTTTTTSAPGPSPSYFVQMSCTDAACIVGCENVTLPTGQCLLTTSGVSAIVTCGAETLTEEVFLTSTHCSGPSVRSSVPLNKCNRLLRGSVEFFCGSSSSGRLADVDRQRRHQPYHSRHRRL
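Detergent-free condition (0.00005% Triton X-100) in acetate buffer pH 5.5 with DTT. 1.5 nM enzyme and compound were pre-mixed 15 min, then 2 uM Z-FR-AMC substrate added; reaction progress from fluorescence change between first and third reads (60 s).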
Cruzain inh Det: blocks cruzain activity in presence of Triton detergent; purified cruzain, Z-FR-AMC fluorescence, 0.01% Triton; P25779; 200,000 compounds, 0.43% hits; Potency, µM, inactives show max response, negative = inhibition, usual class: inhibitors;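 note: plate controls were neutral wells for no effect and buffer without enzyme for full effect; nearly all actives have a fitted effect of over 40% in size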
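Z-FR-AMC hydrolysis (2 uM substrate) by cruzain (1.5 nM) monitored kinetically at ex 360/em 450 nm after 15 min room-temperature compound exposure; 0.01% Triton X-100, pH 5.5, 5 mM DTT.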
Numbers without * were called inactive; ? = inconclusive. Hits are enriched below; roughly 2.4% of the tested compounds scored in any of these assays. Calls come from the whole dose curve; as a rule, active = well fitted curve in the direction sought with a large enough effect; inconclusive = small, poorly fitted or top-dose-only effect, or another doubt; inactive = no such curve, though single readings can be large; an effect the other way counts as inactive or inconclusive. Potency is the fitted concentration of half-maximal effect.

SMILES | Cruzain inh noDet | Cruzain inh Det
COc1ccc(CNc2nc(-c3ccoc3)nc3ccccc23)c(OC)c1 | 16µM* | -8%
NC(=O)N[C@H](CC(=O)O)C(=O)O | 1% | -2%
Cc1c(C(=O)NCC2COc3ccccc3O2)oc2ccc(S(=O)(=O)N3CC(C)CC(C)C3)cc12 (stereo not drawn) | 20µM* | 2%
CCCCN(CCCNC(=O)c1cc(Nc2ccc(OC)c(OC)c2)nc2ccccc12)c1ccccc1 | -28% | -4%
NCc1nc2cccnc2n1Cc1ccccc1Cl | -2% | 0%
CCc1ccccc1NC(=O)CC(C)n1nc(C)cc1C (stereo not drawn) | 4% | -2%
O=C(Nc1nc(-c2ccccc2)cs1)C1CCCCN1S(=O)(=O)c1ccccc1 (stereo not drawn) | ? | -11%
CCc1ccc(NC(=O)CSC2=Nc3ccccc3C3=NC(CC(=O)NCc4ccc5c(c4)OCO5)C(=O)N23)cc1 (stereo not drawn) | -9% | -3%
C/C(=N\N=C(/N)SC1CC(=O)N(c2ccc(Cl)cc2)C1=O)c1cccs1 (stereo not drawn) | -4% | -16%
COc1cccc(NC(=O)/C(C#N)=C\c2cn(Cc3ccc(Cl)cc3)c3ccccc23)c1 | 10µM* | -3%
Cc1sc2nc(SCC(=O)NCc3ccco3)n(Cc3ccccc3)c(=O)c2c1C | 4% | -3%
CCOC(=O)C1CCCN(C(=O)CCS(=O)(=O)c2cc3c(cc2Cl)NC(=O)CO3)C1 (stereo not drawn) | -24% | -7%
COc1ccc(-c2cc3nnc(-c4ccccc4)nc3s2)cc1 | 3.2µM* | -2%
CC(C)c1ccc(NC(=O)CN2C(=O)COc3ccc(S(=O)(=O)Nc4ccccc4)cc32)cc1 | 20µM* | -8%
CN(C)c1ccc(/C=C/C(=O)c2cccc(Br)c2)cc1 | -4% | -2%
COc1cc(/C=N/Nc2nc3ccccc3s2)ccc1OC(=O)c1ccccc1F | ? | -3%
CN1/C(=C\C(=O)c2cccs2)C(C)(C)c2ccccc21 | 10% | -10%
Cc1ccccc1C(=O)Nc1ccc(-c2nc3ccc(C(=O)c4ccccc4)cc3[nH]2)cc1 | 13µM* | -2%
CCOc1ccccc1NC(=O)CN1C(=O)COc2ccc(S(=O)(=O)N3CCCCCC3)cc21 | -7% | 0%
Cc1cc(C)cc(NC(=O)CN(c2cccc(C)c2C)S(=O)(=O)c2ccccc2)c1 | ? | -7%
CC1=C(c2ccc(C)cc2)S(=O)(=O)N=C1N1CCN(c2ccccc2)CC1 | ? | -7%
CCOc1ccc(-c2ncnn2-c2sc3c(c2C#N)CCCCC3)cc1 | -12% | -5%
CC(=O)c1sc(N/N=C\c2ccc(Br)cc2)nc1C | ? | -13%
CCc1ccc(NC(=O)Cn2c(=O)n(Cc3nc(-c4ccccc4)no3)c(=O)c3cc4c(cc32)OCO4)cc1 | 16µM* | -2%
CCOc1ccccc1CNC(=O)c1cnc2sc(N3CCOCC3)nn2c1=O | -3% | 0%
SMILES | Cruzain inh noDet | Cruzain inh Det
COc1cccc(C(=O)NCC(=O)N/N=C/c2cccc(OC(=O)c3ccc([N+](=O)[O-])cc3)c2)c1 | ? | -19%
CCCCCn1c(CCNC(=O)c2cccs2)nc2ccccc21 | 13µM* | -22%
CC(=O)N[C@@H](CC(C)C)C(=O)O | -4% | -1%
CCOc1ccccc1NC(=O)C1CCN(S(=O)(=O)c2ccc3[nH]c(=O)ccc3c2)CC1 | 10% | -3%
Cc1c(Cl)cccc1NS(=O)(=O)c1ccc(-c2cnc(C3CC3)o2)cc1 | 12% | -7%
CN(C)c1ncnc2ccc(-c3ccccc3C#N)cc12 | -8% | 4%
COc1cccc(NC(=O)CSc2nc3c(c(-c4ccco4)c2C#N)CCCC3)c1 | 6.3µM* | 6%
CCC1CCCCN1S(=O)(=O)c1ccc(C(=O)Nc2sc3c(c2C(N)=O)CCC3)cc1 (stereo not drawn) | -15% | -4%
Cc1cc(C)cc(-n2nnnc2SCC(=O)Nc2nc(-c3ccc(Cl)cc3)cs2)c1 | 6.3µM* | 4%
CCN(CC)CCNC(=O)c1ccc2nc(CCc3ccccc3)oc2c1 | -3% | -2%
Cc1cc(C)n(-c2nc(C)c(C)c(=O)n2CC(=O)Nc2ccc(OC(F)(F)F)cc2)n1 | -5% | -2%
COC(=O)CSc1nc2cc(OC)ccc2cc1C#N | -10% | -3%
Cc1ccc(C2C3=C(CCCC3=O)Nc3[nH]c(=S)[nH]c(=O)c32)cc1 (stereo not drawn) | -26% | -20%
NC(=O)c1ccc(NC(=O)COC(=O)c2cccc(Oc3ccccc3)c2)cc1 | 16µM* | 1%
COc1ccc(C)cc1NS(=O)(=O)c1ccc2oc(=O)c3ncn(C)c3c2c1 | -13% | -2%
COc1ccc(OC)c2c(=S)c3ccccc3[nH]c12 | -6% | -16%
O=C(CSCc1ccc(F)cc1)N1CCc2c([nH]c3ccccc23)C1c1ccccc1 (stereo not drawn) | -80% | 4%
COc1ccc(NC(=S)NNc2ccc([N+](=O)[O-])cc2S(=O)(=O)Nc2ccc(C)cc2C)cc1 | 25µM* | -14%
COCCNc1ccc(-c2nc(-c3ccco3)no2)cc1[N+](=O)[O-] | 3.2µM* | -3%
NC(=S)N=Nc1c(O)[nH]c2cc(F)c(F)cc12 | 10µM* | 14µM*
C[C@]12C[C@@](C)(C=C1/C=C/c1ccc(C(F)(F)F)cc1)C(=O)C[C@H]2c1ccc(C(F)(F)F)cc1 | -2% | -3%
